Article PMC4336329 (PLoS ONE, 2015)
The whole screen tested about 310,000 compounds, of which about 14,000 (4.5%) showed an effect of 50% or more. Effects have a minus sign here. The sample as a whole holds a higher share of strong results than the screen did.

Target: human ether-à-go-go-related gene (hERG) potassium channel (human, UniProt Q12809)
Test: primary screen, population patch clamp on CHO cells stably expressing hERG; higher = less effect of the substance
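Also: peak tail current of the secondary pulse compared with the same well before compound.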

Sequence of human ether-à-go-go-related gene (hERG) potassium channel (Q12809 whole entry, looked up): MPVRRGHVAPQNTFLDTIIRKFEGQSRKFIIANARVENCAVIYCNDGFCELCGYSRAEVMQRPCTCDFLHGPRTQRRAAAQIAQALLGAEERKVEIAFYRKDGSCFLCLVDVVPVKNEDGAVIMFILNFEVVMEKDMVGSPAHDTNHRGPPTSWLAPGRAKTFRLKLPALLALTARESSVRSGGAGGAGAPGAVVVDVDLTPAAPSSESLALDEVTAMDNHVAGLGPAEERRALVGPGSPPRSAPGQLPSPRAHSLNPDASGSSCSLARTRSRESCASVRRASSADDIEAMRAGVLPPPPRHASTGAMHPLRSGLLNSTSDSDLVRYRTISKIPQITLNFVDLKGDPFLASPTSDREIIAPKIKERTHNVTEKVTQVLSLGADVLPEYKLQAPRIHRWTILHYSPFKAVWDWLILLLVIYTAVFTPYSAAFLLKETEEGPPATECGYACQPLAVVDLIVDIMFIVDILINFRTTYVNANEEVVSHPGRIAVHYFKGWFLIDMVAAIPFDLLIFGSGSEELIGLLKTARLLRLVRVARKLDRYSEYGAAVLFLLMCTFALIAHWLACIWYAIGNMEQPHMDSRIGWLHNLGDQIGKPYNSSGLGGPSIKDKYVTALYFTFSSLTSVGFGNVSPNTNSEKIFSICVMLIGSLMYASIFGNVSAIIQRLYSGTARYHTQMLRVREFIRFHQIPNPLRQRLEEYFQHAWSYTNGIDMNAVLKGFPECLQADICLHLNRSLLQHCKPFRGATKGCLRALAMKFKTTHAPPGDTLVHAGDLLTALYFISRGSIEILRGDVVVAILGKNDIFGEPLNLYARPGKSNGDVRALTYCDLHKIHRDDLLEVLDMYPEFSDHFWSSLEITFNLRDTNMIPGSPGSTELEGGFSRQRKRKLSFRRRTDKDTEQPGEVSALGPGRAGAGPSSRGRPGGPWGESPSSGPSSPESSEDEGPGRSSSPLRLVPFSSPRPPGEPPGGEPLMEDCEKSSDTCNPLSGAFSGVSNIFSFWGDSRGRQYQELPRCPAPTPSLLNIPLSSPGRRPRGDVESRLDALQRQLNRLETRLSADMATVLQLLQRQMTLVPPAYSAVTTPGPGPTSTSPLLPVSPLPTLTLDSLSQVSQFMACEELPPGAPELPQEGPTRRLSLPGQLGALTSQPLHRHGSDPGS

SMILES	hERG current change (%, negative = inhibition) at 10uM
CCc1cccc(OCCOCCN2CCCC2)c1.O=C(O)C(=O)O	-46.1%
CCCC(=O)N1CCC(Cc2ccccc2)CC1	9.83%
O=C(O)COc1ccccc1/C=N/NC(=O)c1ccc2c(c1)OCCO2	-2.93%
COc1cc(Cl)c(CN2CCC(CO)(CCOc3ccccc3)CC2)cc1OC	-80.7%
O=C(CN1CCN(Cc2ccccc2)CC1)Nc1cccc(Br)c1	-51.7%
CCN(CC)c1ccc(NC(=O)COc2ccc(N(C)S(=O)(=O)c3cccs3)cc2)cc1	8.15%
Cc1ccc(CNC(=O)c2ccc(N3CCC4(CC3)CC(c3ccccc3)=NO4)c(NC(=O)c3ccco3)c2)cc1	6.09%
O=C(Cc1c(F)cccc1Cl)NCCc1c[nH]c2ccccc12	8.99%
COC(=O)C1=C(C(=O)OC)[C@@H]2N(C)c3ccc(OC)cc3[C@@]23C[C@@H](C(=O)OC)N(C(=O)NC2CCCCC2)C3=N1	-26%
Cn1c(SCCCC(=O)c2ccc(F)cc2)nnc1-c1ccncc1	-59.6%
COc1ccc(C2C3=C(CCCC3=O)N(CC(=O)O)C3=C2C(=O)CCC3)cc1Cl	23.8%
O=C(CN1CCN(Cc2ccccc2)CC1)N/N=C\C=C/c1ccco1	-26.9%
CN(CCCC(=O)NCc1ccco1)S(=O)(=O)c1ccccc1	-5.89%
O=S(=O)(NC1CCCC1)c1cc(F)ccc1F	-8.75%
COc1ccc(C2(O)CCN(Cc3nnnn3Cc3ccc(C)cc3)CC2)cc1	-21.4%
COc1cc(OC)c(OC)cc1CNCCc1ccc(OC)c(OC)c1	-6.55%
N#Cc1nc(-c2ccccc2Cl)oc1NCc1ccco1	-8.28%
O=C(Nc1ccccc1N1CCN(C(=O)c2ccccc2)CC1)c1ccccc1Cl	-78.8%
COCCCNC(=S)Nc1ccc2nc3n(c(=O)c2c1)CCCCC3	7.89%
CC(O)CNCCNCc1c(OCc2ccccc2)ccc2ccccc12.Cl (stereo not shown)	-34.6%
C/C(=N\NC(=O)CNC(=O)C1COc2ccccc2O1)c1ccc(Cl)cc1 (stereo not shown)	-17.6%
CCn1cc(C(=O)O)c(=O)c2cc(Br)ccc21	-46.7%

SMILES	hERG current change (%, negative = inhibition) at 10uM
O=C(Nc1cc2c3c(c1)CC(=O)N3CCC2)C1CCCCC1	-5.43%
CN1CCC(NC(=O)c2cccc(Oc3ccccc3)c2)CC1	-8.93%
CCN(CC(=O)NCc1ccc(Cl)cc1)C(=O)CSCC(=O)Nc1ccc(C)cc1	-77.9%
Cc1cc(N2CCOCC2)n2cc(-c3ccc(F)cc3)nc2n1	-69%
COCCCNC(=O)CC(NS(=O)(=O)c1ccc(Cl)cc1)c1ccc(OC)cc1 (stereo not shown)	-0.0404%
Cc1ccccc1C(=O)NCCCn1ccnc1	18.3%
COc1cccc(CC2(CO)CCN(Cc3cn(C)nc3C)CC2)c1	18.3%
O=c1[nH]c(=O)n(-c2ccccc2F)c(O)c1C=NCCC1=CCCCC1	25.6%
COC(=O)C1=C(c2ccc(F)cc2OCc2ccccc2)C[C@@H]2CC[C@H]1N2C(=O)NCCCc1ccccc1	4.96%
O=C(COc1ccc([N+](=O)[O-])cc1)NCCc1nc2ccccc2[nH]1	-56.7%
CCN(CC)c1ccc(NC(=O)c2cccnc2)c(C)c1	26.9%
Cc1noc(C)c1COc1ccc(C(=O)N2CCN(c3ccccc3O)CC2)cc1	-14.4%
CCN(CC)S(=O)(=O)c1ccc(Cl)c(C(=O)NC2CCN(Cc3ccccc3)CC2)c1.Cl	-28.8%
COCCn1nnnc1CN1CCC(Cc2ccccc2)CC1.Cl	-3.18%
O=C(c1cc2sccc2n1Cc1ccc(F)cc1)N1CCCc2ccccc21	15.3%
Cc1ccc(OCC(O)CNS(=O)(=O)c2ccccc2C(=O)N2CCCCC2)cc1 (stereo not shown)	-13.9%
COc1ccccc1-c1cc(C(=O)NCCCN2CCOCC2)no1	-28%
O=C(c1ccc(Cl)cc1)N1CCN(c2cc(=O)[nH]nc2-c2ccccc2)CC1	-58.3%
N#CC[C@H](c1ccccc1)N1CCN(Cc2ccccc2)CCC1=O	-1.88%
COc1ccc(S(=O)(=O)NCc2ccc(C(=O)NCc3cccnc3)cc2)cc1	-1.21%
O=C(c1ccc(Cl)cc1)N1CCN(C(=O)C2CCCCC2)CC1	-2.89%
COCC(C)NC(=O)c1noc2c1CCc1cc(OC)ccc1-2 (stereo not shown)	-25.9%

SMILES	hERG current change (%, negative = inhibition) at 10uM
CC(C(=O)NCc1ccc2c(c1)OCO2)c1ccc([N+](=O)[O-])cc1 (stereo not shown)	-13.6%
Cc1ccc(-n2cc(CNC(C)c3cnn(C)c3)c(-c3ccc(F)cc3)n2)cc1 (stereo not shown)	-40%
COc1ccc(CCNC(=O)C2CCN(C(=O)c3ccc(F)cc3)CC2)cc1	10.2%
O=C(CCS(=O)(=O)c1cccc2nonc12)Nc1cccc2c1CCCC2	4.5%
COc1ccc(C2=NN(C(=O)c3ccco3)C(c3ccco3)C2)cc1OC (stereo not shown)	7.24%
Cc1ccc(-n2c(=O)c3c4c(sc3n(Cc3cc(=O)n5ccccc5n3)c2=O)CCC4)cc1C	-69.1%
COCCn1c(SCC(=O)N2CCCCC2)nc2ccccc2c1=O	-49.3%
COc1ccc(-c2cc(C(=O)N3CCN(S(=O)(=O)c4ccccc4)CC3)[nH]n2)cc1	8.23%
CC1CCCCN1S(=O)(=O)c1ccc(C(=O)Nc2nnc(-c3ccco3)o2)cc1 (stereo not shown)	-2.35%
Nc1c(Cl)cc(-c2cn(CCC(=O)O)c(-c3ccc(Cl)nc3)n2)cc1Cl	20.4%
CCOC(=O)c1cc2c(=O)n3ccccc3nc2n(CCOC)c1=NC(=O)c1ccncc1	-51.3%
O=c1c2ccccc2oc2ccc(NCCCn3ccnc3)cc12	9.83%
COc1ccc(CCNCC(O)COc2cccc(C(C)=O)c2)cc1OC.O=C(O)C(=O)O (stereo not shown)	-0.028%
O=C(CN(C(=O)CNC(=O)c1ccco1)c1ccc(Cl)c(Cl)c1)NC1CCCCC1	-27.2%
O=C(NNC(=O)c1cccs1)c1ccc(Cl)c([N+](=O)[O-])c1	-6.26%
CCOc1ccccc1NC(=O)c1ccc(OCC)c([N+](=O)[O-])c1	-10.3%
CCOCCCn1cnc2c(c1=O)c1nc3ccccc3nc1n2-c1ccccc1	-30.6%
Cc1cccn2c(=O)c3cc(C(=O)NCCN4CCOCC4)c(=N)n(CCN4CCOCC4)c3nc12	18.5%
Clc1ccc(-c2cnc3n2CCC3)cc1	-23.1%
Cc1cc(C)n2nc(CC(=O)NCc3ccc(F)cc3)nc2n1	-0.0725%
COc1ccccc1N1CCN(C(=O)c2ccc(-c3nc4ccccc4s3)o2)CC1	-3.16%
COc1ccc(CCNC(=O)NC2CCCCC2)cc1OC	8.03%

SMILES	hERG current change (%, negative = inhibition) at 10uM
CCc1cc2c(=O)[nH]cnc2s1	-3.48%
CC(C)c1ccc(S(=O)(=O)N2CCC(C(=O)NCC3(N(C)C)CCCCC3)CC2)cc1	-54.4%
CCCC(=O)N(Cc1cc(=O)[nH]c2ccccc12)c1ccc(C)cc1	-3.22%
COc1ccc(C(=O)COC(=O)CNC(=O)C2CCCCC2)c(OC)c1	-11%
CCc1ccc(CN2CCC(n3nccc3NC(=O)c3ccccc3C)CC2)cc1	-76.2%
OC(COc1ccc(OCC(O)CN2CCCCC2)cc1)CN1CCCCC1 (stereo not shown)	15.9%
Cc1ccc(C2(COC(=O)C(C)C)CO2)c(OC(=O)C(C)C)c1 (stereo not shown)	2.15%
O=C(Nc1cccc(C(=O)O)c1)/C(=C/c1ccc2c(c1)OCO2)NC(=O)c1cccc(Br)c1	7.35%
Cc1cccc(OCC(=O)N(Cc2ccccc2)c2c(N)n(Cc3ccccc3)c(=O)[nH]c2=O)c1	-11.2%
Cc1cccc(-c2ccc3ncnc(NCc4cccnc4)c3c2)c1	-70.5%
CC(=O)N(C)c1ccc(N=Cc2c(O)ccc3ccccc23)cc1	-20.9%
COCCNC(=O)CCc1c(C)nc2c(c(C)nn2-c2ccc(C)c(C)c2)c1C	-3.85%
COc1ccccc1CN1CCN(Cc2nc(-c3ccc(C)cc3)oc2C)CC1	-58.8%
Cc1ccc(C(c2nnnn2CC2CCCO2)N2CCN(C)CC2)cc1.Cl (stereo not shown)	-7.48%
O=C(CCN1CCN(C/C=C/c2ccccc2)CC1)Nc1cccc(F)c1	-77.9%
O=C(NCCc1nc2ccccc2[nH]1)/C(=C/c1ccco1)NC(=O)c1ccc(Br)o1	-63.2%
Cc1ccc(Cn2nnc3c(=O)[nH]c(C4CCCN(C(=O)Nc5ccc(F)cc5)C4)nc32)cc1 (stereo not shown)	-5.1%
CC1(C)C=Cc2cc3ccc(=O)oc3cc2O1	3.51%
O=C(CN1C(=O)C2CCCCC2C1=O)Nc1ccccc1N1CCCC1 (stereo not shown)	1.43%
